Laboratory results as given in PubChem BioAssay (NCI).
About 79,000 compounds went through this panel and 15% of them were active in at least one assay; those are over-represented in the sample as a whole. Cut-off read from the data, not from the text of the source: active = growth inhibition above about 70%; inactive = the rest.

Experiments:
[1] = NCI Yeast Anticancer Drug Screen. Data for the rad50 strain (AID 155);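 note: 0% = growth of vehicle-only cultures of the same strain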; details: S. cerevisiae rad50 strain growth inhibition; at 50.0 µM; hits give high values
In short: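 Yeast carrying a defined DNA repair defect were exposed to test compounds, and growth was compared with vehicle-treated controls to give percent inhibition.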

[2] = NCI Yeast Anticancer Drug Screen. Data for the mec2-1 strain (AID 157); details: S. cerevisiae mec2-1 strain, at 50.0 µM, hits give high values
In short: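 Cells of the genetically defined mec2-1 yeast strain are incubated with test compound. Inhibition of growth is calculated against vehicle-treated controls.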

[3] = NCI Yeast Anticancer Drug Screen. Data for the sgs1 mgt1 strain (AID 161);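 note: 0% = growth of cultures given vehicle only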; details: S. cerevisiae sgs1 mgt1 strain, at 50.0 µM, hits give high values
In short: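 Genetically altered yeast, compound exposure, growth inhibition relative to vehicle.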

[4] = NCI Yeast Anticancer Drug Screen. Data for the cln2 rad14 strain (AID 165);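 note: 0% = growth equal to vehicle treated cultures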; details: S. cerevisiae cln2 rad14 strain, at 50.0 µM, hits give high values
In short: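 The screen exposed genetically defined yeast (cln2 rad14) to test compounds and scored growth inhibition relative to vehicle-treated controls.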

[5] = NCI Yeast Anticancer Drug Screen. Data for the bub3 strain (AID 167); details: S. cerevisiae bub3 mutant strain, at 50.0 µM, hits give high values
In short: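 Compounds were applied to a genetically altered yeast strain carrying a cell-cycle control defect. Growth inhibition was scored against vehicle-treated controls.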

[6] = NCI Yeast Anticancer Drug Screen. Data for the mlh1 rad18 strain (AID 175); details: S. cerevisiae mlh1 rad18 strain growth inhibition; at 50.0 µM; hits give high values
In short: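 Compound-treated yeast growth, normalised to vehicle controls. Strain bears defined DNA repair mutations.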

Measured: growth inhibition

O=[N+]([O-])c1c(O)c(CNCCCO)cc(CNCCCO)c1O
inactive: [1] 13.5% | [2] 29.8% | [3] 18.9% | [4] 19.6% | [5] 25.9% | [6] 43.1%

CC(=O)NNC(=S)/N=C\C(C(=O)c1ccccc1)=C(/O)c1ccccc1
inactive: [1] -41.4% | [2] -28.8% | [3] -14.4% | [4] 2% | [5] -15.4% | [6] -19.2%

CSCC[C@@H]1C(=O)N(C)[C@H](C(C)(C)C)N1C(=O)c1ccccc1
inactive: [1] -0.9% | [2] -12.4% | [3] -7.05% | [4] 0.6% | [5] 44.7% | [6] -13.4%

CCCC(OC(C)=O)c1ccc2c(c1)OCO2 (stereo not drawn)
inactive: [1] 26.4% | [2] 27.5% | [3] 17.3% | [4] -12% | [5] 20.9% | [6] 29.2%

CNc1ccccc1C(=O)N/N=C/C=C/c1ccccc1
inactive: [1] 31.6% | [2] 0.35% | [3] 31.1% | [4] 2.65% | [5] 5.3% | [6] 14.5%

CCCC(=O)c1cccs1
inactive: [1] 3.25% | [2] 9.85% | [3] 10.8% | [4] -11.3% | [5] -4.1% | [6] 11.9%

CCNC(=O)OCCc1c2ccccc2nc2ccccc12
inactive: [1] 51.4% | [2] 36.5% | [3] 42.4% | [4] 36.1% | [5] 12.7% | [6] 54.2%

CC(C)N(C(=O)c1ccccc1)C(C)C
inactive: [1] 20.2% | [2] 26.2% | [3] 29.4% | [4] -20.1% | [5] -7.35% | [6] 2.35%

Cc1cc2c(C(C)C)c(O)c(O)c(C=Nc3ccccc3[N+](=O)[O-])c2c(O)c1-c1c(C)cc2c(C(C)C)c(O)c(O)c(C=Nc3ccccc3[N+](=O)[O-])c2c1O
inactive: [1] -13.9% | [2] -19.6% | [3] -19.6% | [4] -21.8% | [5] -17.4% | [6] -2.3%

CCN(C(=O)Nc1ccccc1Cl)c1ccccc1
inactive: [1] 8.75% | [2] 13.1% | [3] 8.8% | [4] 2.95% | [5] 7.8% | [6] 11.6%

ClCc1cccc2c(CCl)cccc12
inactive: [1] 59.6% | [2] -6.25% | [3] 0.9% | [4] 33% | [5] -14.7% | [6] 12.4%

Clc1cccc(Cl)c1CSc1nc2ccccc2n2cccc12
inactive: [1] -13.3% | [2] -26.8% | [3] 5.2% | [4] 17.6% | [5] -29.9% | [6] -19%

NC(CCl)=NCC12CC3CC(CC(C3)C1)C2
inactive: [1] 52% | [2] 25.9% | [3] 48.8% | [4] 14.8% | [5] 54% | [6] 56.9%

Cc1cc(NC(=O)c2ccccc2)c(Cl)cc1N
inactive: [1] -26.4% | [2] -33.9% | [3] -11.9% | [4] -13.4% | [5] -21% | [6] -7.95%

CCNCC(C)(C)O
inactive: [1] 7.7% | [2] -3.8% | [3] 5.5% | [4] 8.35% | [5] -0.5% | [6] 27.8%

COc1ccc(Br)c(C=O)c1
inactive: [1] -10.1% | [2] -8.9% | [3] -5.65% | [4] 1.95% | [5] -7.45% | [6] -2.25%

COc1ccc(C2CCCCC2=O)cc1 (stereo not drawn)
inactive: [1] -17.2% | [2] -48.9% | [3] -11.8% | [4] 5.3% | [5] -34.2% | [6] -11.8%

Oc1cccnc1CN1CCCC1
inactive: [1] 1.15% | [2] -12.8% | [3] 2.3% | [4] 1.7% | [5] -5.8% | [6] 18.4%

C=C1C(=O)C2CCN1CC2
inactive: [1] 1.05% | [2] -15.8% | [3] -15.8% | [4] 2.95% | [5] -18.1% | [6] -21.2%

CC(C)(C)[Si](C)(C)OCC1OC(n2cnc3c(N)ncnc32)CC1OS(C)(=O)=O (stereo not drawn)
inactive: [1] -17% | [2] -21.6% | [3] 0.75% | [4] -3.15% | [5] 5.3% | [6] 0.5%

OC1Cc2ccccc2C1
inactive: [1] -32.5% | [2] -26.4% | [3] -17.6% | [4] -31.8% | [5] -28.1% | [6] -18.6%

O=[N+]([O-])c1ccc2[nH]c(=S)n(/C=C(/c3ccc(Cl)cc3Cl)S(=O)(=O)Cc3ccc(Cl)cc3Cl)c2c1
inactive: [1] -5.05% | [2] -13.8% | [3] 16.1% | [4] 23.9% | [5] -3% | [6] -13.1%

NNc1ncnc2c1ncn2C1OC(CO)C(O)C1O (stereo not drawn)
inactive: [1] -9.85% | [2] -12.8% | [3] 0.15% | [4] -21.9% | [5] 1.45% | [6] -15.2%

CC1(C)CC(=O)C=C(N)C1
inactive: [1] 7.35% | [2] -16.5% | [3] 1.05% | [4] 14.2% | [5] -4.7% | [6] 5.45%

O=S(=O)(O)c1cccnc1
inactive: [1] 12.4% | [2] 6% | [3] 10.7% | [4] -11.6% | [5] -2.25% | [6] 15.8%

Cn1c(=O)c2nc3c(=O)n(C)c(=O)n(C)c3nc2n(C)c1=O
inactive: [1] -8% | [2] -11.2% | [3] -17.2% | [4] -6.9% | [5] -13.7% | [6] -2.25%

O=C(CCl)Oc1ccc([N+](=O)[O-])cc1
inactive: [1] 20.8% | [2] 21.9% | [3] 23.8% | [4] 11.7% | [5] 19.8% | [6] 26.6%

c1ccc2c(NCCCN3CCN(CCCNc4c5ccccc5nc5ccccc45)CC3)c3ccccc3nc2c1
inactive: [1] 23.9% | [2] 4.6% | [3] 11.1% | [4] -0.25% | [5] 22.2% | [6] 14.9%

CCOC(=O)/C(C#N)=C\c1c[nH]c2ccccc12
inactive: [1] 54.5% | [2] 23.9% | [3] 46.3% | [4] -1.2% | [5] 57.7% | [6] 59.2%

C=C(c1ccc(N(C)C)cc1)c1ccc(N(C)C)cc1
inactive: [1] -0.95% | [2] -2.55% | [3] -3.05% | [4] -40.4% | [5] 9.5% | [6] -5.3%

O=C(O)Cc1ccccn1
inactive: [1] -29.4% | [2] -49.1% | [3] -1.75% | [4] 14.1% | [5] -28.8% | [6] -2.25%

CC(=O)Oc1c(Cl)cccc1-c1ccccc1
inactive: [1] 35.3% | [2] 10.9% | [3] 28.1% | [4] 5.4% | [5] 7.5% | [6] 13.4%

CCOC(=O)C(=O)CC(=O)c1ccccc1
inactive: [1] 8.65% | [2] 8.05% | [3] -5.75% | [4] -26.4% | [5] 8.55% | [6] 11.7%

CC1CC(C)S(=O)(=O)C1 (stereo not drawn)
inactive: [1] -35% | [2] -30.9% | [3] -39% | [4] -14.9% | [5] -39.8% | [6] -2%

CCOC(=O)c1ccc(Nc2sc(C(=O)c3ccc(Br)cc3)c(N)c2C#N)cc1
inactive: [1] -9.4% | [2] -23.6% | [3] 12.6% | [4] 20.3% | [5] -3.6% | [6] -2.05%

CC(C)c1ccccc1NC(=O)N1CCC(C(C)C)CC1
inactive: [1] -20.8% | [2] -42.6% | [3] -29.8% | [4] -22.6% | [5] -7% | [6] -12.7%

Cc1ccc(Cc2ccc(C)cc2)cc1
inactive: [1] -30.2% | [2] -34.2% | [3] -30.3% | [4] 3% | [5] -4.6% | [6] -8.2%

COC1CC(OC(=O)c2ccc([N+](=O)[O-])cc2)C(COC(=O)c2ccc([N+](=O)[O-])cc2)O1 (stereo not drawn)
inactive: [1] 9.45% | [2] 20.8% | [3] 1.9% | [4] -1.1% | [5] -0.7% | [6] 36.1%

CCCCN(C=S)CCCC
inactive: [1] 9.65% | [2] -2% | [3] -5.7% | [4] 13.7% | [5] -2.2% | [6] 10.7%

O=C(c1ccccc1)c1ccc(-c2ccc(O)cc2)cc1
inactive: [1] 37.7% | [2] 23.5% | [3] 24.9% | [4] -44.3% | [5] 57.1% | [6] -8%

O=C1C=CC(=O)C2=C1CCCC2
inactive: [1] 17.1% | [2] 10.9% | [3] 10.3% | [4] -9.75% | [5] -20.2% | [6] 26.9%

O=C(O)CCCCCNC(=O)OCc1ccccc1
inactive: [1] 17.7% | [2] -41.9% | [3] 16.7% | [4] 29.9% | [5] 3.25% | [6] 9.3%

CC(C)=CCC[C@@H](C)[C@H]1CC[C@@]2(C)C3=C(CC[C@]12C)[C@@]1(C)CC[C@H](O)C(C)(C)[C@@H]1CC3
inactive: [1] 12.7% | [2] -24.8% | [3] 21.8% | [4] 9.85% | [5] 11.7% | [6] -7.3%
